From PubChem
JMJD2A Tudor inh = inhibitors of human JMJD2A Tudor domain. AID 504339. hit rate 4.4% among 390,000. AlphaScreen JMJD2A-Tudor / H3K4me3 peptide binding. Potency, µM (top dose mostly 114 µM), inactives show at the highest dose activity change, negative = inhibition, actives largely listed as inhibitors; also: potency is read from the fitted curve at half-maximal effect; % is scaled to controls: 0 for no effect and ±100 for the full control effect; nearly all actives have a fitted effect of over 50% in size
Target sequence (O75164 whole entry, looked up, the tested form may be a part): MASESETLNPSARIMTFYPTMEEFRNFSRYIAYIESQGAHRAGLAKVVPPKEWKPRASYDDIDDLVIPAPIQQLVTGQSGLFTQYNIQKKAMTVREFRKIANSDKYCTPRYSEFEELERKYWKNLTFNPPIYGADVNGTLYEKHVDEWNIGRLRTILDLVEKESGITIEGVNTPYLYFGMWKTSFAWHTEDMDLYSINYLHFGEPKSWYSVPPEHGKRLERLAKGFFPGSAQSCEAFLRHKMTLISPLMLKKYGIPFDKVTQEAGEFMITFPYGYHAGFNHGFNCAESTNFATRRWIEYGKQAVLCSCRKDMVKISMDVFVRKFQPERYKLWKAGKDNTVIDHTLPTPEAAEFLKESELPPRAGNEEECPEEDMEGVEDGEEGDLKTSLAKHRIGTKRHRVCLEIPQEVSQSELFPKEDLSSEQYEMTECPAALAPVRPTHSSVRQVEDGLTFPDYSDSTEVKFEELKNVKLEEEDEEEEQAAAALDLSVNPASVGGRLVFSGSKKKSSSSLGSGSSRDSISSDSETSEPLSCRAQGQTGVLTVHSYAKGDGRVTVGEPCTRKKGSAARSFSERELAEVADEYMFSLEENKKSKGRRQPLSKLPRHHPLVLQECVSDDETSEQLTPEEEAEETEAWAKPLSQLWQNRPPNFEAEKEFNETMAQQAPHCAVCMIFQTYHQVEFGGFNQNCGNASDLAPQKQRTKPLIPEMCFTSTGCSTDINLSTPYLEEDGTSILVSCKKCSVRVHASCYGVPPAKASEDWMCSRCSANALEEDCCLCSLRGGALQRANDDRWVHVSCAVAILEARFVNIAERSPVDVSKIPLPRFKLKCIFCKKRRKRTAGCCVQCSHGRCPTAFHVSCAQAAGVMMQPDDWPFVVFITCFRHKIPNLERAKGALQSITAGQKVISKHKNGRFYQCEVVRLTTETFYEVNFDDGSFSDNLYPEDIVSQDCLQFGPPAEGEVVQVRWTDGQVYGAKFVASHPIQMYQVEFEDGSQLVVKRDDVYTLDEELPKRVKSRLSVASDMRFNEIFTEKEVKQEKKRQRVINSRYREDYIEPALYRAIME
G9a inh = inhibitors of human histone lysine methyltransferase G9a; hit rate 8.8% among 350,000; G9a H3K9 monomethylation, AlphaScreen, 2 h; Potency, µM (top dose mostly 102 µM), for inactives: at the top dose activity, negative = inhibition, hits mostly inhibitors; Q96KQ7; also: potency is read from the fitted curve at half-maximal effect; % is scaled to controls: 0 for no effect and ±100 for the full control effect; nearly all actives have a fitted effect of over 75% in size
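AlphaScreen detection with an anti-monomethyl H3K9 antibody quantified product after a 2 h room-temperature reaction containing 500 nM biotinylated H3K9 peptide, 20 µM SAM and 20 nM enzyme, which had been preincubated 15 min with compound.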
PLK1 PBD block = PLK1 (human) polo-box domain binding inhibition; P53350; Plk1 PBD binding of FITC phosphopeptide, fluorescence polarization; Potency, µM, for inactives: max response, negative = inhibition, actives largely listed as inhibitors; hit rate 2.8% among 360,000; also: potency is read from the fitted curve at half-maximal effect; series mostly up to about 57 µM; % is scaled to controls: 0 for no effect and ±100 for the full control effect; nearly all actives have a fitted effect of over 65% in size
PI5P4K alpha inh = blocks human PI5P4K alpha kinase activity; AID 652105; PI5P4Kalpha enzyme, ADP-Glo luminescence, 60 min; active compounds read low; max response, %; hit rate 1.2% among 330,000; P48426; active = max response of -50% or lower; inconclusive = between -30% and -50%; inactive = -30% or higher; also: value at the top dose of about 77 µM; % is scaled to controls: 0 for no effect and ±100 for the full control effect
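Enzyme plus substrate dispensed, test compounds pinned in, then ATP (5 microM final) added. After 60 min at RT, ADP-Glo reagent 1 for 45 min and reagent 2 for 30 min preceded luminescence imaging.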
BAZ2B block = blocks human BAZ2B; AlphaScreen BAZ2B-H3K14Ac peptide displacement; Potency, µM (titrated, usually from 114 µM), for the others: at the top dose activity change, negative = inhibition, most hits filed as inhibitors; Q9UIF8; hit rate 4.4% among 360,000; also: potency is read from the fitted curve at half-maximal effect; % is scaled to controls: 0 for no effect and ±100 for the full control effect; nearly all actives have a fitted effect of over 60% in size
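Complex of BAZ2B and biotin-H3K14Ac (50 nM apiece) forms over 30 min at RT, then faces library compounds up to 110 uM for another 30 min; AlphaScreen beads added, 20 min dark incubation, luminescence read.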
HP1b chromo inh = HP1-beta chromodomain-methylated histone interaction inhibition | Potency, µM (top dose mostly 114 µM), for inactives: at the top dose activity change, negative = inhibition, hits mostly inhibitors | AlphaScreen HP1-beta / biotin-H3K9me3 peptide binding | P83916 | AID 540317 | hit rate 0.56% among 390,000; also: potency is read from the fitted curve at half-maximal effect; nearly all actives have a fitted effect of over 70% in size
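HP1-beta protein (50 nM final) preincubated 30 min at room temperature with biotinylated H3(1-18)K9me3 peptide (50 nM) in PBS pH 7.4, 0.01% Tween-20, then compound added for 30 min. AlphaScreen streptavidin donor/nickel chelate acceptor beads (10 ug/mL final), 30 min dark, luminescence read.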
Active calls of the source: *; ? = inconclusive; / = no result shown; [ ] = remark or other dose. This is a sample that favours compounds with a hit; in the whole collection about 12% have one here. Unless noted, calls follow the shape of the dose curve; as a rule, active = well fitted curve in the direction sought with a large enough effect; inconclusive = small, poorly fitted or top-dose-only effect, or another doubt; inactive = no such curve, though single readings can be large; an effect the other way counts as inactive or inconclusive.

SMILES	JMJD2A Tudor inh	G9a inh	PLK1 PBD block	PI5P4K alpha inh	BAZ2B block	HP1b chromo inh
CC(C)[C@@H]1CC2=C(C(=O)OC(C)(C)O2)[C@H](CCc2ccccc2)O1	/	/	-5%	6	/	/
O=C(N/N=C/c1cccnc1)c1ccccc1OCc1cccc(Br)c1	-2%	-31%	-5%	0	/	37%
Cc1ccccc1-n1nc2c(c1NC(=O)c1ccco1)CS(=O)(=O)C2	-1%	6%	-5%	2	-5%	59%
CC1=NOC(=O)/C1=C/c1ccc(-c2ccc(Cl)cc2)o1	/	4.5µM*	/	/	?	/
O=C(Nc1cnn(Cc2ccc(Cl)cc2Cl)c1)c1noc2c1CCc1ccccc1-2	-20%	-41%[59 µM]	/	/	-12%	3%
C#CCn1c(C2CC(=O)N(c3ccc(OCC)cc3)C2)nc2ccccc21 (configuration not stated)	-5%	-1%[59 µM]	/	/	-37%	37%
CNC(=O)c1c(NC(=O)c2ccc(S(=O)(=O)N3CCCC(C)C3)cc2)sc2c1CCC2 (configuration not stated)	-26%	0%[59 µM]	/	/	-7%	6%[57 µM]
COc1cc(/C=C(\C(=O)O)c2ccc(S(=O)(=O)N3CCCC3)s2)cc(OC)c1	-16%	50µM*	-6%	?	-39%	11%
CCCCOc1ccc(SCCCN2CCOCC2)cc1	-21%	/	-11%	-4	/	1%
CCN(CC)S(=O)(=O)c1ccc(N2CCCCC2)c(NC(=O)/C=C/c2ccc(OC)c(OC)c2)c1	-10%	14%[59 µM]	0%	7	3%	28%
CC(=NNC(=S)Nc1ccccc1)c1ccccn1	/	/	-2%	-13	/	/
CCn1c(C(C)NC(=O)c2ccc(Cl)cc2)n[nH]c1=S (configuration not stated)	10µM*	?	-9%	1	-18%	-9%
O=C(CSc1nc2c(sc3ccccc32)c(=O)n1CCCN1CCCC1)NCC1CCCO1 (configuration not stated)	3%	56µM*	-4%	-2	-1%	26%
BrC(=C\c1ccccc1)/C=N/N1CCN(c2ccccn2)CC1	-28%	28µM*	-11%	13	79µM*	-4%
C/C=C\C=C\C(=O)Nc1cccc(C2=NOC3(C2)C[C@@H](C(N)=O)N(C(=O)C(c2ccccc2)c2ccccc2)C3)c1 (some centres not stated)	-36%	?	-20%	-65*	?	15%
O=[N+]([O-])c1ccc(Cl)c(/C=N/N2CCN(Cc3ccccc3Cl)CC2)c1	?	45µM*	-10%	2	25µM*	?
[O-][n+]1cccc2c(Br)cc(Br)c(O)c21	-27%	50µM*	?	-18	/	8%
O=C1NC(=O)C([N+](=O)[O-])=C(O)C1=O	/	/	4%	-65*	/	/
CC1CCN(S(=O)(=O)c2cc3c4c(c2)CCN4C(=O)CC3)CC1	-14%	?	-2%	1	-34%	20%
CCCn1cnc2c(N)c(C)c(C)cc21	-21%	1.8µM*	0%	/	3%	16%
O=C(NCc1cccc(F)c1F)C1CCC(=O)N(C2CCCCCC2)C1 (configuration not stated)	-13%	/	-5%	12	0%	19%
Cc1nc(C)c(-c2csc(Nc3ccc(Cl)cn3)n2)s1	/	/	-3%	-15	/	/
O=C(Nc1ccc(Oc2ccccc2)cc1)c1cnc2n(c1=O)CCS2	-12%	56µM*	-2%	-1	-16%	28%
O=[N+]([O-])c1cc2c(cc1CN1CCN(CCOCCO)CC1)OCO2	?	79µM*	-15%	-1	?	29%
CSc1ccccc1OCc1cc(C(=O)N2CCN(c3ncccn3)CC2)no1	?	56µM*	-12%	-5	-27%	8%
SMILES	JMJD2A Tudor inh	G9a inh	PLK1 PBD block	PI5P4K alpha inh	BAZ2B block	HP1b chromo inh
Cc1ccc(C(C)C)c(OCC#CCN2CCOCC2)c1	22µM*	7.9µM*	-8%	1	50µM*	?
N#Cc1c(NCCO)nc(NCc2ccccc2)c2c1CCN(Cc1ccccc1)C2	?	?	?	2	45µM*	-19%
Cc1cc(C(=O)NNc2ccc(C)c(C)c2)no1	-17%	2.5µM*	-26%	2	-3%	5%
O=S(=O)(NCc1ccccc1)c1cccc2nsnc12	-14%	3%	-9%	-5	-35%	38%
Cc1ccc(C)c(NC(=O)CSc2n[nH]c(-c3ccccn3)n2)c1	1.3µM*	61%	4%	-1	4.5µM*	15%
O=C(c1ccccc1[N+](=O)[O-])n1cnc2ccccc21	-26%	?	-5%	2	?	0%
CC1CCC(NC(=O)c2ccc(CS(=O)(=O)c3ccc(Cl)cc3)o2)CC1 (configuration not stated)	-15%	-21%[59 µM]	/	/	2%	22%
Cc1c(/C=C/C(=O)c2cccs2)cnn1C	28µM*	8%[59 µM]	3.4µM*	?	6%	?
